Screens deposited in PubChem by National Center for Advancing Translational Sciences (NCATS).
The list is not random: actives were taken first. Their share in the collection is about 12%.
BAZ2B inh – qHTS Assay for Inhibitors of BAZ2B. Potency, µM (top dose mostly 114 µM), inactives show at the top dose activity change, negative = inhibition, most hits filed as inhibitors. 4.4% of 360,000 active. AID 504333, 2011. Bromodomain adjacent to zinc finger domain protein 2B (Homo sapiens), Q9UIF8. AlphaScreen BAZ2B-H3K14Ac peptide displacement; also: % is scaled to controls: 0 for no effect and ±100 for the full control effect; nearly all actives have a fitted effect of over 60% in size
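BAZ2B (50 nM) with biotin-H3(5-23)K14Ac peptide (50 nM) in PBS pH 7.4, 0.01% Tween-20, preformed 30 min, then compound 30 min at room temperature; top concentration 110uM. AlphaScreen streptavidin donor/nickel chelate acceptor beads (10 ug/mL final), 20 min dark, signal read.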
L3MBTL1 inh-1 – qHTS Assay for the Inhibitors of L3MBTL1; Lethal(3)malignant brain tumor-like protein 1 (Homo sapiens), Q9Y468; AlphaScreen L3MBTL1–H3K9me1 peptide binding; Potency, µM (series often up to 57.1 µM), without a hit: at the top dose activity, negative = inhibition, hits mostly inhibitors; 0.66% of 230,000 active; AID 485360, 2010; also: % is scaled to controls: 0 for no effect and ±100 for the full control effect; nearly all actives have a fitted effect of over 60% in size
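L3MBTL1 50 nM + b-AHA-H3(1-15)K9me1 75 nM, 30 min RT; compound added, 30 min RT; streptavidin donor/Ni-chelate acceptor beads 10 ug/mL each final, 30 min RT dark; AlphaScreen read.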
G9a block – qHTS Assay for Inhibitors of Histone Lysine Methyltransferase G9a; Histone-lysine N-methyltransferase EHMT2 (Homo sapiens), Q96KQ7; G9a H3K9 monomethylation, AlphaScreen, 2 h; Potency, µM (highest dose often 102 µM), without a hit: at the highest dose activity, negative = inhibition, actives largely listed as inhibitors; 8.8% of 350,000 active; also: % is scaled to controls: 0 for no effect and ±100 for the full control effect; nearly all actives have a fitted effect of over 75% in size
Target sequence (Q96KQ7 913-1193 limits assumed): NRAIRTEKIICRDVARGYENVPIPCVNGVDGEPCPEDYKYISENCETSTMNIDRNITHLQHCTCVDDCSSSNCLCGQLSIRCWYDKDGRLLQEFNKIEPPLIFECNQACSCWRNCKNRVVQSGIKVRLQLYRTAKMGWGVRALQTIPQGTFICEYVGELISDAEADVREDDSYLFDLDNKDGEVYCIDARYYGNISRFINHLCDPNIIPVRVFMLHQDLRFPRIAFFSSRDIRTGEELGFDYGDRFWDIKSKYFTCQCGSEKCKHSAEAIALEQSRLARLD
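AlphaScreen detection with an anti-monomethyl H3K9 antibody quantified product after a 2 h room-temperature reaction containing 500 nM biotinylated H3K9 peptide, 20 µM SAM and 20 nM enzyme, which had been preincubated 15 min with compound.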
JMJD2A Tudor – qHTS Assay for Inhibitors of JMJD2A-Tudor Domain; Lysine-specific demethylase 4A (Homo sapiens), O75164; AlphaScreen JMJD2A-Tudor / H3K4me3 peptide binding; Potency, µM (top dose mostly 114 µM), for inactives: at the top dose activity change, negative = inhibition, usual class: inhibitors; 4.4% of 390,000 active; also: % is scaled to controls: 0 for no effect and ±100 for the full control effect; nearly all actives have a fitted effect of over 50% in size
HP1b chromo inh – HTS for Inhibitors of HP1-beta Chromodomain Interactions with Methylated Histone Tails. Chromobox protein homolog 1 (Homo sapiens), P83916. AlphaScreen HP1-beta / biotin-H3K9me3 peptide binding. Potency, µM (titrated, usually from 114 µM), for the others: at the top dose activity change, negative = inhibition, hits mostly inhibitors. 0.56% of 390,000 active. AID 540317, 2011; also: nearly all actives have a fitted effect of over 70% in size
Target sequence (P83916 whole entry, looked up): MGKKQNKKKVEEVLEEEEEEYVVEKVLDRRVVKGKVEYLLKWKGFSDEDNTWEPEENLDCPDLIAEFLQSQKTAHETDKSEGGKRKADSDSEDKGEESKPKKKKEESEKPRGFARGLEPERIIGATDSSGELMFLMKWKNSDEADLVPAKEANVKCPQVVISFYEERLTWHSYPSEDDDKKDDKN
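HP1-beta protein (50 nM final) preincubated 30 min at room temperature with biotinylated H3(1-18)K9me3 peptide (50 nM) in PBS pH 7.4, 0.01% Tween-20, then compound added for 30 min. AlphaScreen streptavidin donor/nickel chelate acceptor beads (10 ug/mL final), 30 min dark, luminescence read.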
Sfp inh – qHTS Assay for Inhibitors of Bacillus subtilis Sfp phosphopantetheinyl transferase (PPTase); Biochemical Sfp PPTase activity, qHTS; Potency, µM, for the others: largest response in the series, negative = inhibition, actives largely listed as inhibitors; 3.5% of 310,000 active;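 also: the enzyme is Sfp with the accession as filed and its product quenches rhodamine fluorescence; 0% = enzyme reaction without inhibitor and -100% = no enzyme wells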
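With Hepes-Na pH 7.6 buffer containing 10 mM MgCl2, Sfp (15 nM) modified BHQ-2-YbbR (12.5 uM) using rhodamine-CoA (5 uM). Two reads 30 minutes apart at 525/598 nm yielded each well's rate.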
L3MBTL1 inh-2 – qHTS Assay for the Inhibitors of L3MBTL1: Hit Validation | shares compounds with L3MBTL1 inh-1 | L3MBTL1 methyl-lysine binding inhibition, biochemical qHTS | Potency, µM, most hits filed as inhibitors | 91% of 500 active; also: nearly all actives have a fitted effect of over 70% in size
AlphaScreen ctr2 – qHTS Assay for the Inhibitors of L3MBTL1: Hit Validationin AlphaScreen Counterscreen; shares compounds with L3MBTL1 inh-1; AlphaScreen counterscreen, signal inhibition; Potency, µM (doses to about 57.1 µM), without a hit: at the highest dose activity change, negative = inhibition, hits mostly inhibitors; AID 602224, 2012; 500 tested, under 10 active; also: 0% is about no effect
* hit, by the source's call; ? = inconclusive; · = no result given; ! = not confirmed by another sample; [ ] = dose if it differs, or a comment. Calls follow the shape of the dose curve; as a rule, active = well fitted curve in the direction sought with a large enough effect; inconclusive = small, poorly fitted or top-dose-only effect, or another doubt; inactive = no such curve, though single readings can be large; an effect the other way counts as inactive or inconclusive. Potency is read from the fitted curve at half-maximal effect.

SMILES	BAZ2B inh	L3MBTL1 inh-1	G9a block	JMJD2A Tudor	HP1b chromo inh	Sfp inh	L3MBTL1 inh-2	AlphaScreen ctr2
CSCCOC(=O)c1[nH]c2c(c1C)C(=O)CC(c1ccco1)C2 (stereo not given)	44.7µM*	35.5µM*	22.4µM*	35.5µM*	?	44.7µM*	18.9*	-4.8%
CCOC(=O)CN1C(=O)S/C(=C\c2ccc(-c3ccc(C(=O)O)c(Cl)c3)o2)C1=O	?	28.2µM*	50.1µM*	79.4µM*	-12.6%	50.1µM*	13.4*	-1.0%
O=C(O)c1ccc(-c2ccc(/C=C3\NC(=O)N(Cc4ccc(Cl)cc4)C3=O)o2)cc1Cl	22.4µM*	5.62µM*	20µM*	31.6µM*	31.6µM*	20µM*	0.752*	2.7%
O=C(Nc1cccc(C(=O)N2CCOCC2)c1)c1ncn[nH]1	20µM*	28.2µM*	-43.1%[59 µM]	28.2µM*	7.6%	-6.6%	21.2*	?
CC(C)CCC(CCN1CCCC1)c1ccc2c(c1)OCO2 (stereo not given)	-35.4%	28.2µM*	-3.5%	1.41µM*	?	-21.0%	21.2*	6.6%
Cc1cccc(NC(=O)CSc2nc(-c3cccs3)cc(C(F)(F)F)c2C#N)c1C	14.1%	·	29.8%[59 µM]	1.6%	52.9%	·	·	·
CCOc1ccccc1NC(=O)CN1C(=O)CC(c2ccc(C)c(C)c2)=Nc2ccccc21	-22.4%	·	8.6%[59 µM]	-24.3%	8.2%	·	·	·
O=S(=O)(NCc1ccccn1)c1ccccn1	?	?	·	?	20.0%	-12.1%	·	·
Cc1ccc2nc(-c3ccc(O)c(O)c3)cn2c1	50.1µM*	31.6µM*	·	22.4µM*	?	56.2µM*	5.32*	-0.7%
COc1ccc(Sc2ccc(/C=C3\C(=O)NN(c4ccccc4)C3=O)o2)cc1	8.91µM*	28.2µM*	10µM*	?	-25.9%	-13.5%	21.2*	?
CCn1c2ccccc2c2cc(N=C3SC(CC(=O)Nc4ccccc4OC)C(=O)N3CCOC)ccc21 (stereo not given)	-34.0%	28.2µM*	-20.4%[59 µM]	?	-8.5%	20.6%	7.52*	?
Cc1cc(Br)ccc1NC(=O)c1cc2c(=O)n(C)c3cc(Cl)ccc3c2s1	·	·	5.9%[59 µM]	-7.0%	34.3%	·	·	·
Cn1c2c(c(=O)n(C)c1=O)C(c1ccccc1[N+](=O)[O-])CC(=O)N2 (stereo not given)	0.2%	·	-20.3%[59 µM]	-1.7%	21.5%	·	·	·
COc1ccc(NC2=C(NC(C)=O)C(=O)c3ccccc3C2=O)cc1	?	·	?	-21.0%	?	1.2%	·	·
CCSc1ccc(C(=O)NCC(=O)O)cc1	0.3%	4.1%	·	-4.7%	14.3%	1.9%	·	·
N#Cc1nc(COc2ccccc2Cl)oc1N1CCCC1	12.6µM*	28.2µM*	7.94µM*	?	?	5.1%	?	?
O=C1C2C3C=CC(CC3)C2C(=O)N1c1nccs1 (stereo not given)	44.7µM*	25.1µM*	-18.5%[59 µM]	50.1µM*	-40.5%	-14.3%	26.7*	6.3%
C=C(C)CCOC(=O)C(CC(=O)O)NCc1ccco1 (stereo not given)	35.5µM*	28.2µM*	11.2µM*	35.5µM*	-17.5%	?	9.47*	14.5%
O=C(COC(=O)c1cc2c(s1)CCC2)Nc1ccc(F)cc1	50.1µM*	14.1µM*	?	14.1µM*	39.8µM*	28.2%	5.32*	?
CCN(CC)CCNC(=O)c1cc2c(=O)n(C)c3cc(Cl)ccc3c2s1	·	·	-14.5%[59 µM]	-8.7%	18.8%	·	·	·
Cc1cc(C)cc(OCC(=O)Nc2nonc2-c2ccc(Br)cc2)c1	-16.6%	·	-9.6%[59 µM]	-7.3%	22.4%	·	·	·
O=C(O)/C=C/c1nc(-c2ccccc2)n2ccccc12	44.7µM*	17.8µM*	11.2µM*	-28.4%	5.6%	10.6%	?	-15.4%
CC(=O)OCC1=C(C(=O)O)N2C(=O)[C@@H](NC(=O)CSc3ccncc3)[C@H]2SC1	44.7µM*	15.8µM*	15.8µM*!	17.8µM*	?	·	2.99*	6.5%
O=C(O)c1ccc(/C=N/NC(=O)C(O)(c2ccccc2)c2ccccc2)cc1	-16.3%	·	?	-4.9%	30.9%	5.2%	·	·
CCc1nn(CC(=O)NCc2cccc(OC)c2)c(=O)c2cc3cc(F)ccc3n12	1.4%	·	?	-9.8%	21.4%	·	·	·
SMILES	BAZ2B inh	L3MBTL1 inh-1	G9a block	JMJD2A Tudor	HP1b chromo inh	Sfp inh	L3MBTL1 inh-2	AlphaScreen ctr2
O=C(CC1Sc2ccccc2NC1=O)Nc1cccc(C(=O)O)c1 (stereo not given)	56.2µM*	11.2µM*	39.8µM*	50.1µM*	?	-23.2%	0.947*	10.8%
O=C(CSc1ccccc1)NCc1ccc2c(c1)CCN2C(=O)c1ccccc1	-11.1%	·	-0.6%[59 µM]	-14.7%	-8.0%	·	·	·
CCOC(=O)C1CCN(C2=NC(=O)/C(=C/c3ccc(Cl)cc3)S2)CC1	?	·	0.2%	-12.3%	23.2%	-10.1%	·	·
O=c1oc2ccccc2c(O)c1C=NCc1ccccn1	?	15.8µM*	45.8%[59 µM]	-12.0%	43.9%	15.2%	21.2*	24.7%
CCNC(=S)N/N=C/c1ccc(-c2ccccc2)o1	?	-17.8%	-6.7%[59 µM]	?	-12.5%	-0.1%	·	·
CC1CCN(C(=O)c2cnn(-c3ccc(Cl)cc3)c2C2CCN(C(=O)OC(C)(C)C)CC2)CC1	6.5%[57.1 µM]	·	-7.3%[59 µM]	-11.3%	15.2%	·	·	·
COc1ccc(Nc2cc(C(=O)NCc3ccccc3OC)c3ccccc3n2)cc1	-0.6%	·	-13.5%[59 µM]	-19.2%	26.1%	·	·	·
